Test results reported in PubChem BioAssay (EPA / NIEHS).
Inconclusive results are not listed. Calls of active or inactive are those of the source. How the source made its calls, unless noted: active means hit-call score of the fitted dose curve at least 0.9, where 1 is the maximum; inconclusive means response in the unintended direction; inactive means score below 0.9.

Tests used:
[1] = target: Bile acid receptor (Homo sapiens) (UniProt Q96RI1); experiment: ATG_FXR_TRANS: Attagene TRANS-FACTORIAL HepG2 Assay for Farnesoid X Receptor (FXR) (AID 2282979); details: HepG2 Attagene TRANS FXR-GAL4 reporter transcription;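 further: hits raise reporter mRNA above DMSO so AC50 marks FXR activation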
How it was run: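 Transient transfection of HepG2 with multiplexed GAL4-UAS reporter units; exogenous FXR-GAL4 chimera. Dose 24 h → TriZol RNA → oligo(dT) RT → PCR, 6-FAM primer extension, HpaI cut → CE. Gain vs DMSO.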

[2] = target: Oxysterols receptor LXR-beta (Homo sapiens) (UniProt P55055); experiment: ATG_LXRb_TRANS: Attagene TRANS-FACTORIAL HepG2 Assay for human Liver X Receptor beta (LXRb) (AID 2282981); details: HepG2 Attagene TRANS GAL4-LXRb reporter, mRNA
How it was run: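 After 24 h chemical treatment of transfected HepG2 cells carrying exogenous NR-Gal4 chimeras, reporter mRNA was quantified by fluorescent RT-PCR and capillary electrophoresis; activity taken as increase over DMSO controls.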

[3] = target: Hepatocyte nuclear factor 4-alpha (Homo sapiens) (UniProt P41235); experiment: ATG_HNF4a_TRANS: Attagene TRANS-FACTORIAL HepG2 Assay for human Hepatocyte Nuclear Factor 4 alpha (HNF4a) (AID 2282982); details: HepG2 HNF4a transactivation reporter, mRNA readout
How it was run: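 Activity of an exogenous HNF4a–Gal4 fusion scored as induced GAL4-UAS reporter transcripts after 24 h chemical exposure of transfected human HepG2 cells. Read-out via RT-PCR with 6-FAM labelling and capillary electrophoresis; rise over DMSO baseline.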

[4] = ATG_M_06_TRANS: Attagene TRANS-FACTORIAL HepG2 Assay for M06 Transcription Factor (Internal Marker) (AID 2282983); details: HepG2 Attagene TRANS M06 internal marker reporter;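 further: reporter transcript level by RT-PCR then capillary electrophoresis fluorescence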
How it was run: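 Background control endpoint: reporter mRNA from transiently transfected HepG2 after 24 h dosing, detected by RT-PCR with capillary electrophoresis fluorescence. Analysed for gain versus DMSO.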

[5] = ATG_M_32_TRANS: Attagene TRANS-FACTORIAL HepG2 Assay for M32 Transcription Factor (Internal Marker) (AID 2282984); details: HepG2 Attagene TRANS M32 internal marker reporter;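 further: transcript level of a background control reporter unit measured by RT-PCR and capillary electrophoresis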
How it was run: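 Internal background reporter in transfected HepG2: after 24 h chemical exposure, RNA reverse-transcribed, reporter cDNA amplified, fluorescently labelled and HpaI-cut, then sized by capillary electrophoresis. Gain of signal fitted against DMSO control.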

[6] = target: Transcriptional activator Myb (Homo sapiens) (UniProt P10242); experiment: ATG_Myb_CIS: Attagene CIS-FACTORIAL HepG2 Assay for human Myeloblastosis (Myb) Proto-Oncogene Transcription Factor (AID 2282986; active means hit-call score of the fitted dose curve at least 0.9, where 1 is the maximum; inactive means score below 0.9); details: HepG2 Attagene CIS-FACTORIAL Myb reporter transcription; actives raise or lower the signal
How it was run: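 Reporter mRNA is quantified by RT-PCR and capillary electrophoresis 24 h after dosing HepG2 cells transfected with cis-regulated reporter units, which track endogenous transcription factor activity. Gain and loss of signal are fitted versus DMSO baseline.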

[7] = target: Nuclear respiratory factor 1 (Homo sapiens) (UniProt Q16656); experiment: ATG_NRF1_CIS: Attagene CIS-FACTORIAL HepG2 Assay for human Nuclear Respiratory Factor 1 (NRF1) Orphan Gene (AID 2282987; active means hit-call score of the fitted dose curve at least 0.9, where 1 is the maximum; inactive means score below 0.9); details: HepG2 NRF1 cis-element reporter, Attagene multiplex; actives raise or lower the signal
How it was run: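 Endogenous NRF1-driven reporter transcription in transfected HepG2 cells after 24 h treatment. Readout: RT-PCR products, 6-FAM labelled and resolved by capillary electrophoresis; changes fitted both directions relative to DMSO.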

[8] = ATG_NFI_CIS: Attagene CIS-FACTORIAL HepG2 Assay for human Nuclear Factor I (NFI) (AID 2282989; active means hit-call score of the fitted dose curve at least 0.9, where 1 is the maximum; inactive means score below 0.9); details: HepG2 cis-regulatory reporter, NFI response element transcription; actives raise or lower the signal
How it was run: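 Transfected HepG2 liver cells, exposed 24 h, supplied total RNA for oligo(dT) reverse transcription and reporter-specific PCR. Labelled, HpaI-cut fragments were sized by capillary electrophoresis; DMSO set the baseline for bidirectional fitting.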

[9] = target: Oxysterols receptor LXR-alpha (Homo sapiens) (UniProt Q13133); experiment: ATG_LXRa_TRANS: Attagene TRANS-FACTORIAL HepG2 Assay for human Liver X Receptor alpha (LXRa) (AID 2282980); details: HepG2 Attagene TRANS reporter, LXRa transactivation
How it was run: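 Transfect HepG2 with GAL4-UAS multiplex reporter constructs (TRANS format, chimeric receptor-GAL4); treat 24 h; extract RNA, reverse-transcribe, PCR-amplify, FAM-label, HpaI-digest; resolve fragments by capillary electrophoresis. Upward response vs DMSO.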

[10] = target: Nuclear receptor subfamily 4 group A member 2 (Homo sapiens) (UniProt P43354); experiment: ATG_NURR1_TRANS: Attagene TRANS-FACTORIAL HepG2 Assay for human Nuclear Receptor Related Protein 1 (NURR1) (AID 2282985); details: HepG2 Attagene TRANS reporter, mRNA readout
How it was run: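 Reporter transcript induction, measured by RT-PCR with fluorescent labelling, HpaI digestion and capillary electrophoresis, after 24 hr dosing of human HepG2 cells transiently expressing an exogenous NR-Gal4 fusion with GAL4-UAS-driven reporters; DMSO as baseline.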

Sequence of Bile acid receptor (Homo sapiens) (Q96RI1 whole entry, looked up, the tested form may be a part): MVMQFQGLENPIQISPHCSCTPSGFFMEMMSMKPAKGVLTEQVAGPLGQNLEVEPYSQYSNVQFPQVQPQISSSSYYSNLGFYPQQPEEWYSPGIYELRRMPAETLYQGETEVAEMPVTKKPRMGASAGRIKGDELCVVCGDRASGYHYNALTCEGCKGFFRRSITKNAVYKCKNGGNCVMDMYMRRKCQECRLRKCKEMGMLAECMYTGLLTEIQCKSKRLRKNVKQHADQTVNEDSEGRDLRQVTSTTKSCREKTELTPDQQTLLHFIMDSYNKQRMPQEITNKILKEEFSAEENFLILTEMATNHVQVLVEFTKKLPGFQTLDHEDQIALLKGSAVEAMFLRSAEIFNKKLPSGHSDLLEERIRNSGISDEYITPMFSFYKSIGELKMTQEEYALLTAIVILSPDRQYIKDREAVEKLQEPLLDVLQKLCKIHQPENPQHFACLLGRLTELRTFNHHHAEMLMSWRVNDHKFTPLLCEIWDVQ
Sequence of Oxysterols receptor LXR-beta (Homo sapiens) (P55055 whole entry, looked up, the tested form may be a part): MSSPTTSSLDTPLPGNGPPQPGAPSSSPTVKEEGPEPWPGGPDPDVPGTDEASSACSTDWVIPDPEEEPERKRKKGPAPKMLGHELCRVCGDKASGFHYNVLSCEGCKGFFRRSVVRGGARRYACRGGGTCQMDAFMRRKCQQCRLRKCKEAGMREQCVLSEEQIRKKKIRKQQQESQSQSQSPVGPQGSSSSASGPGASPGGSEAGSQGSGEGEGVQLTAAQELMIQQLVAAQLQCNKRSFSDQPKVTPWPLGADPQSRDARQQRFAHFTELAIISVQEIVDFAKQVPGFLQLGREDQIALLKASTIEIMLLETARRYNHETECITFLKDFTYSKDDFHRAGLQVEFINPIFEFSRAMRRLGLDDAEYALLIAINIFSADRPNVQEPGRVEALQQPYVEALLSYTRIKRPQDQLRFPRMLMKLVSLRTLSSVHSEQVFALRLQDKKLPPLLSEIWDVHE
Sequence of Hepatocyte nuclear factor 4-alpha (Homo sapiens) (P41235 whole entry, looked up, the tested form may be a part): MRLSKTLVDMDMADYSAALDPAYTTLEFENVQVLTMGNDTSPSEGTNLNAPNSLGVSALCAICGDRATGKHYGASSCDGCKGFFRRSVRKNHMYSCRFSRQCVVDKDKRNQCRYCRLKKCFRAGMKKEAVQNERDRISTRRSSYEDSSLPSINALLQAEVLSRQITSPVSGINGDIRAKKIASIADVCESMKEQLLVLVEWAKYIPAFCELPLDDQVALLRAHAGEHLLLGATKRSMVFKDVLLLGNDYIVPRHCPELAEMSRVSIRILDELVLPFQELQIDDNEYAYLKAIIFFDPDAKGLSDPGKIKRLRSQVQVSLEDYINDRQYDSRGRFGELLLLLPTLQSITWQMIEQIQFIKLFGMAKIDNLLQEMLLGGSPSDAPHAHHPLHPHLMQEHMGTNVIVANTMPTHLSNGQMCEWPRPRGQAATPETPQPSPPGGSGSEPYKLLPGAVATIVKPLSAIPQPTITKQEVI
Sequence of Nuclear receptor subfamily 4 group A member 2 (Homo sapiens) (P43354 whole entry, looked up, the tested form may be a part): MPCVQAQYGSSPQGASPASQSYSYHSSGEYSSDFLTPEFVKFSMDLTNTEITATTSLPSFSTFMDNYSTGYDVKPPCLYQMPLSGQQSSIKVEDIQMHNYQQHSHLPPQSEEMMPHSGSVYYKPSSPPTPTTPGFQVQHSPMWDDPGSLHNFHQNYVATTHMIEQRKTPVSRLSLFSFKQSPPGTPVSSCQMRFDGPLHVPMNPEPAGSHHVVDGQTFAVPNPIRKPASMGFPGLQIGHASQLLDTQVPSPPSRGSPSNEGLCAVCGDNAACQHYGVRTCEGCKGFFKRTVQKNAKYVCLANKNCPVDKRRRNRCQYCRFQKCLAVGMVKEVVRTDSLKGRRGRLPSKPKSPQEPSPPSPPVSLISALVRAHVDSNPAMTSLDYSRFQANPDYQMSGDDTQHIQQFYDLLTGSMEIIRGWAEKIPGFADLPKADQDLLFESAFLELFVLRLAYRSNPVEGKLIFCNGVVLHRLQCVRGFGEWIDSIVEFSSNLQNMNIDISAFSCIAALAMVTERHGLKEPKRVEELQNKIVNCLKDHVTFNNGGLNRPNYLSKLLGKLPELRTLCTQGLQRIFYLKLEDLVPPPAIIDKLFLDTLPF
Sequence of Oxysterols receptor LXR-alpha (Homo sapiens) (Q13133 whole entry, looked up, the tested form may be a part): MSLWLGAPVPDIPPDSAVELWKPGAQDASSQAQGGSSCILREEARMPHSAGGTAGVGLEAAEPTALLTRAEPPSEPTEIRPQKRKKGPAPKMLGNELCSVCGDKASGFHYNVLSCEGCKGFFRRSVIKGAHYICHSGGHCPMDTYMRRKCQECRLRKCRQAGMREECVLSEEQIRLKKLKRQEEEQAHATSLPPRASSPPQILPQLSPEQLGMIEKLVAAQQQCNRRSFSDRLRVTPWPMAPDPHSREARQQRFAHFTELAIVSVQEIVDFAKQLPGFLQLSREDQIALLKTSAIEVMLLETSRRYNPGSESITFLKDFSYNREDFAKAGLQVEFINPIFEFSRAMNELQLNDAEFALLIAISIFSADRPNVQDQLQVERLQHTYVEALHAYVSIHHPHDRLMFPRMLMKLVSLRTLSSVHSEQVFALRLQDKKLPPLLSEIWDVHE
Sequence of Nuclear respiratory factor 1 (Homo sapiens) (Q16656 whole entry, looked up): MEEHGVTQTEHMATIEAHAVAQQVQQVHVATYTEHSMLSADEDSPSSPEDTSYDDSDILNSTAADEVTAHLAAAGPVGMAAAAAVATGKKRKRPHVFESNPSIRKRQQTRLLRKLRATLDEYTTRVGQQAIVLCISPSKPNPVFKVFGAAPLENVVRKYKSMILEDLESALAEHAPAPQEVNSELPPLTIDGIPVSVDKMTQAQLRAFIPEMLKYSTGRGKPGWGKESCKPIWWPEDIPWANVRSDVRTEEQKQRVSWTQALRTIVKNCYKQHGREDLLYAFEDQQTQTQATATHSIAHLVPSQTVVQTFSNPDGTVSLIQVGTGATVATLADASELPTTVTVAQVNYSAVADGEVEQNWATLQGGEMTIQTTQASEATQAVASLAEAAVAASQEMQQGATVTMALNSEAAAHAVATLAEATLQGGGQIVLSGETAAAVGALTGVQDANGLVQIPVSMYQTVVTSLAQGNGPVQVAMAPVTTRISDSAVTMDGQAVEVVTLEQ
Sequence of Transcriptional activator Myb (Homo sapiens) (P10242 whole entry, looked up): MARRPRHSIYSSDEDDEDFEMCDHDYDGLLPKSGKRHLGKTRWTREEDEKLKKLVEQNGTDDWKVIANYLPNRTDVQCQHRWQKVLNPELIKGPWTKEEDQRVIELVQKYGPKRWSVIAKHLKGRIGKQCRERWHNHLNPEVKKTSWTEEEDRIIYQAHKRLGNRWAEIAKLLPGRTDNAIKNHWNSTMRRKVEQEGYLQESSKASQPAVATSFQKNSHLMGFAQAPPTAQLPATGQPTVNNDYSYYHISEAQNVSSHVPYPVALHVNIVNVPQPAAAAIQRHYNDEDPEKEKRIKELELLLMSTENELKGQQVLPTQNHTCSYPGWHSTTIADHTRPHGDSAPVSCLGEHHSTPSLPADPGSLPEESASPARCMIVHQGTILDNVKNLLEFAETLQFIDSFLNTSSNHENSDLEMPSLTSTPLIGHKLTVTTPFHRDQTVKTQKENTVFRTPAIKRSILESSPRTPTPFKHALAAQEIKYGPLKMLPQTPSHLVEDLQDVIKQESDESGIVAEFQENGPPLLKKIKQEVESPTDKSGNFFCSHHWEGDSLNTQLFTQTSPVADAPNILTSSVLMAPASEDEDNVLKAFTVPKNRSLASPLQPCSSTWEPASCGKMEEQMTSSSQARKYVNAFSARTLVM

Structure (SMILES) | outcome [1] | outcome [2] | outcome [3] | outcome [4] | outcome [5] | outcome [6] | outcome [7] | outcome [8] | outcome [9] | outcome [10] | AC50 [10] | AC50 [7] | AC50 [8]
CCC1(c2ccccc2)C(=O)NCNC1=O | inactive | inactive | inactive | inactive | inactive | inactive | inactive | inactive | – | – | – | – | –
CCOC(=O)c1ccc(N)cc1 | inactive | – | inactive | – | inactive | inactive | inactive | inactive | inactive | inactive | – | – | –
CCC1(C)NC(=O)NC1=O (stereo not given) | inactive | – | – | inactive | – | inactive | inactive | inactive | inactive | – | – | – | –
CCCC[P+](CCCC)(CCCC)CCCC | inactive | – | – | – | inactive | inactive | inactive | inactive | inactive | – | – | – | –
Cc1ccc(N)c(S(=O)(=O)O)c1 | inactive | inactive | inactive | inactive | – | inactive | inactive | inactive | – | – | – | – | –
CC(C=O)Cc1ccc(C(C)(C)C)cc1 (stereo not given) | inactive | – | – | inactive | inactive | inactive | inactive | inactive | inactive | – | – | – | –
Cc1cc(=O)oc2cc(N(C)C)ccc12 | inactive | – | – | inactive | inactive | – | inactive | inactive | inactive | – | – | – | –
Cc1c(OCC(F)(F)F)ccnc1CS(=O)c1nc2ccccc2[nH]1 (stereo not given) | inactive | inactive | – | inactive | inactive | inactive | – | inactive | – | – | 36.7 µM (active) | 128 µM (active) | –
NCC1CCCC(CN)C1 (stereo not given) | inactive | inactive | inactive | inactive | inactive | inactive | inactive | inactive | – | inactive | – | – | –
COC(=O)Nc1ccc(Cl)c(Cl)c1 | inactive | inactive | – | inactive | inactive | inactive | inactive | inactive | – | – | 79.9 µM (active) | – | –
CSCCC=O | inactive | – | – | inactive | – | inactive | inactive | – | inactive | – | – | – | –
O=C1OC(=O)c2c(Cl)c(Cl)c(Cl)c(Cl)c21 | inactive | inactive | inactive | – | inactive | inactive | inactive | inactive | – | inactive | – | – | –
C=C(C)C(=O)OCC(CC)(COC(=O)C(=C)C)COC(=O)C(=C)C | inactive | inactive | – | inactive | inactive | inactive | inactive | inactive | – | inactive | – | – | –
Cc1ccc(C)o1 | inactive | – | – | – | – | inactive | inactive | inactive | inactive | inactive | – | – | –
COC(C)(C)CC(C)=O | inactive | inactive | inactive | inactive | inactive | – | inactive | – | – | inactive | – | – | –
CC(=O)O[C@H]1C[C@@H]2CC[C@@]1(C)C2(C)C | inactive | – | – | inactive | inactive | – | inactive | inactive | inactive | – | – | – | –
CC(=O)CC(=O)Nc1ccccc1 | inactive | inactive | inactive | inactive | – | – | inactive | inactive | – | inactive | – | – | –
CCOC(=O)CC(C)O (stereo not given) | inactive | – | inactive | – | inactive | inactive | inactive | inactive | inactive | – | – | – | –
COc1ccc(OC)c(N=Nc2c(O)ccc3ccccc23)c1 | inactive | inactive | inactive | inactive | – | inactive | inactive | inactive | – | inactive | – | – | –
CC(=O)O[C@@H]1CC2CCC1(C)C2(C)C (stereo not given in full) | inactive | inactive | inactive | – | inactive | inactive | inactive | – | – | inactive | – | – | –
CCc1cc(C(C)(C)C)c(O)c(C(C)(C)C)c1 | inactive | – | – | – | inactive | inactive | inactive | – | inactive | – | 11.4 µM (active) | – | 54 µM (active)
CCCCCCCCSCCO | inactive | – | – | inactive | inactive | inactive | inactive | inactive | inactive | – | – | – | –
CCCCCCCCCCCC(=O)OC[C@@H](O)[C@H]1OC[C@H](O)[C@H]1O | inactive | inactive | inactive | inactive | inactive | – | inactive | inactive | – | – | – | – | –
C=CC(C)C#N (stereo not given) | inactive | – | – | inactive | inactive | inactive | inactive | inactive | inactive | inactive | – | – | –
Nc1ccccc1[N+](=O)[O-] | inactive | inactive | – | inactive | inactive | inactive | inactive | – | – | inactive | – | – | –
CCCCOC(=O)CCCCCCCC(=O)OCCCC | inactive | – | – | inactive | inactive | inactive | inactive | inactive | inactive | inactive | – | – | –
CCCCCCCCCCCCCC(=O)OCC(O)CO (stereo not given) | inactive | inactive | inactive | inactive | inactive | inactive | inactive | – | – | – | – | – | –
O=C(CC(=O)c1ccccc1)c1ccccc1 | inactive | inactive | – | inactive | inactive | – | – | – | – | inactive | – | 176 µM (active) | 100 µM (active)
